Literature values in PubChem BioAssay AID977610.
Screen size: about 3,600 compounds; about 3,600 (100%) were called active. Cut-off not given; nearly all actives show Ki up to about 18000 µM. So high a share suggests a set chosen from earlier hits. The list shows a part of the results. Numbered stars: 1 amine (or outer) side, 2 acyl side, 3 side chain; on linkers, the order of the positions; unused ones are H or OH. Square brackets hold non-standard residues; d marks the D form. Peptide text beside a SMILES is read from it. * marks the point of attachment. Orn(CH(NH2)2) = NC(N)NCCC[C@H](N)C(=O)O; X2 = O=C([C@H]1CCC[C@@H]1N[*:1])[*:2]; X1 = N[C@H]1CNC[C@@H]1C(=O)*; β3hL = CC(C)C[C@H](N)CC(=O)O

Test: PubChem AID 977610
Conditions: PDB protein-ligand complexes, literature Ki

**Q.** With NC1=NC2=NC[C@@H](CNc3ccc(C(=O)N[C@@H](CCC(=O)O)C(=O)O)cc3)N(C=O)C2C(=O)N1 (some centres undefined) as the compound, how does the Ki (protein: Serine hydroxymethyltransferase, putative SHMT, PDB entry 4oyt) read?
**A.** Its Ki is 1550 µM (active).

**Q.** With C[C@]12CC[C@@H](O)C[C@@H]1CC[C@@H]1[C@@H]2CC[C@]2(C)C=CC[C@@H]12 as the compound, how does the Ki (protein: Mus musculus constitutive androstane receptor, PDB entry 1xnx) read?
**A.** Its Ki is 0.416 µM (active).

**Q.** Which Ki (protein: D-ALANYL-D-ALANINE CARBOXYPEPTIDASE, PDB entry 3zcz) does the source give for C[C@@H](NC(=O)CCCC[C@@H](N)C(=O)O)[C@H](O)C(F)(F)F here?
**A.** The Ki was 0.17 µM (active).

**Q.** Which Ki (protein: HIV-1 reverse transcriptase, p66 subunit RT52A, PDB entry 4o44) does the source give for Cc1cc(C)c(Nc2nc(Nc3ccc(C#N)cc3)nc(OCCCN3CCOCC3)n2)c(C)c1 here?
**A.** The Ki was 0.014 µM (active).

**Q.** For CC(C)N1CCC(C(=O)Nc2c(OCCCO[C@@H]3O[C@H](CO)[C@@H](O)[C@H](O)[C@H]3O)cccc2OCc2cc(-c3ccc(Cl)s3)on2)CC1, which Ki (protein: Alpha Thrombin, hfIIa, PDB entry 4n3l) is on record?
**A.** The Ki was 0.1 µM (active).

**Q.** With Nc1cc(Cl)nc(N)n1 as the compound, how does the Ki (protein: PDE10A2, PDB entry 4ms0) read?
**A.** Its Ki is 410 µM (active).

**Q.** For CCCCCCCCOc1cccc(CSc2ccc(Br)cc2C(=O)O)c1, which Ki (protein: Dehydrosqualene synthase, PDB entry 3tfv) is on record?
**A.** The Ki was 0.08 µM (active).

**Q.** With CC(C)Nc1cc(=O)n(-c2ccccc2)nc1-c1ncn[nH]1 as the compound, how does the Ki (protein: MEMBRANE PRIMARY AMINE OXIDASE, PDB entry 4btx) read?
**A.** Its Ki is 0.29 µM (active).

**Q.** With c1ccc(-c2nc(N3CCOCC3)c3sccc3n2)cc1 as the compound, how does the Ki (protein: 3-OXOACYL-[ACYL-CARRIER-PROTEIN] REDUCTASE FABG, PDB entry 4bny) read?
**A.** Its Ki is 0.08 µM (active).

**Q.** With O=C(O)C1=C[C@H]2OCC=C[C@@](O)(C1)[C@H]2O as the compound, how does the Ki (protein: SHIKIMATE KINASE, PDB entry 4bqs) read?
**A.** The Ki was 62 µM (active).

**Q.** With O=C(O)CCc1cccc(C(=O)O)c1 as the compound, how does the Ki (protein: FKBO, PDB entry 4bps) read?
**A.** Its Ki is 1020 µM (active).

**Q.** Which Ki (protein: Factor VII heavy chain & Factor VII light chain, PDB entry 4isi) does the source give for CCC1(CC)C[C@@H](C(=O)NCc2ccc(C(N)N)cc2)n2c1c(Cl)nc(NC1CCC1)c2=O here?
**A.** The Ki was 0.0073 µM (active).

**Q.** Which Ki (protein: human protein-tyrosine phosphatases 1B, PTP-1B, PDB entry 1gfy) does the source give for O=C(O)C(=O)Nc1sc2c(c1C(=O)O)CCSC2 here?
**A.** Its Ki is 8.32 µM (active).

**Q.** Which Ki (protein: rat neurolysin, PDB entry 4fxy) does the source give for C[C@H](NC(=O)NC1C2CC3CC(C2)CC1C3)C(=O)N1CC[C@H](c2ccccc2Cl)N1c1ccccc1F (some centres undefined) here?
**A.** The Ki was 0.029 µM (active).

**Q.** Which Ki (protein: PDE10A2, PDB entry 4msc) does the source give for c1cnc2cc(OCc3ccc4ccccc4n3)ccc2c1 here?
**A.** The Ki was 1.1 µM (active).

**Q.** With Cc1nc2cc(OCc3ccc4ccccc4n3)ccc2s1 as the compound, how does the Ki (protein: PDE10A2, PDB entry 4mse) read?
**A.** The Ki was 0.69 µM (active).

**Q.** Which Ki (protein: human Thymidylate synthase (TS) R163K, PDB entry 3h9k) does the source give for O=c1[nH]c(=O)n([C@H]2C[C@H](O)[C@@H](CO[P+](O)(O)O)O2)cc1F here?
**A.** The Ki was 0.014 µM (active).

**Q.** With O=c1[nH]c(=O)n([C@@H]2O[C@H](CO[P+](O)(O)O)[C@@H](O)[C@H]2O)cc1F as the compound, how does the Ki (protein: Mt orotidine 5'-monophosphate decarboxylase (OMPDC) D70G mutant, PDB entry 3g1v) read?
**A.** The Ki was 645 µM (active).

**Q.** With Nc1ncnc2c1ncn2[C@@H]1O[C@H](COS(=O)(=O)NC(=O)[C@@H](N)CO)[C@@H](O)[C@H]1O as the compound, how does the Ki (protein: Threonine--tRNA ligase, mitochondrial, PDB entry 4eo4) read?
**A.** Its Ki is 0.45 µM (active).

**Q.** For Nc1ncnc2c1ncn2[C@@H]1O[C@H](CO[P+](O)(O)O[P+](O)(O)N[P+](O)(O)O)[C@@H](O)[C@H]1O, which Ki (protein: ATP-BINDING CASSETTE SUB-FAMILY B MEMBER 10, PDB entry 4ayw) is on record?
**A.** The Ki was 100 µM (active).

**Q.** With Nc1ncnc2c1ncn2[C@@H]1O[C@H](CO[P+](O)(O)O[P+](O)(O)O[P+](O)(O)O)[C@@H](O)[C@H]1O as the compound, how does the Ki (protein: 6-phosphofructokinase isozyme 2, PDB entry 3umo) read?
**A.** Its Ki is 129 µM (active).

**Q.** And the Ki (protein: 6-phosphofructokinase isozyme 2, PDB entry 3ump)?
**A.** Its Ki is 1030 µM (active).

**Q.** Which Ki (protein: Lipid A export ATP-binding/permease protein msbA, PDB entry 3B5Y) does the source give for Nc1ncnc2c1ncn2[C@@H]1O[C@H](COP(=O)(O)OP(=O)(O)NP(=O)(O)O)[C@@H](O)[C@H]1O here?
**A.** Its Ki is 10 µM (active).

**Q.** With Nc1ncnc2c1ncn2[C@@H]1O[C@H](CO[P+](O)(O)OCC=CCC[C@@H]2SC[C@@H]3NC(=O)N[C@@H]32)[C@@H](O)[C@H]1O as the compound, how does the Ki (protein: Biotin-[acetyl-CoA-carboxylase] ligase, PDB entry 4dq2) read?
**A.** Its Ki is 0.03 µM (active).

**Q.** For Nc1ncnc2c1ncn2[C@@H]1O[C@H](CO[P+](O)(O)O)[C@@H](O)[C@H]1O[P+](O)(O)O, which Ki (protein: Aspartate-semialdehyde dehydrogenase ASADH, PDB entry 4r3w) is on record?
**A.** Its Ki is 1000 µM (active).

**Q.** Which Ki (protein: Biotin ligase, PDB entry 3v7s) does the source give for Cc1ccc2oc(=O)n(CCCCn3cc(CCCCC[C@@H]4SC[C@@H]5NC(=O)N[C@@H]54)nn3)c2c1 here?
**A.** The Ki was 0.09 µM (active).

**Q.** Which Ki (protein: ATP-BINDING CASSETTE SUB-FAMILY B MEMBER 10, PDB entry 4ayx) does the source give for Nc1ncnc2c1ncn2[C@@H]1O[C@H](CO[P+](O)(O)O[P+](O)(O)C[P+](O)(O)O)[C@@H](O)[C@H]1O here?
**A.** The Ki was 200 µM (active).

**Q.** And the Ki (protein: ATP-BINDING CASSETTE SUB-FAMILY B MEMBER 10 MITOCHONDRIAL, PDB entry 4ayt)?
**A.** Its Ki is 200 µM (active).

**Q.** With O[C@@H]1[C@H](O)[C@@H](CO[P+](O)(O)O)O[C@H]1n1cnc2c(-c3ccc4ccccc4c3)ncnc21 as the compound, how does the Ki (protein: 2'-deoxynucleoside 5'-phosphate N-hydrolase 1 DNPH1, PDB entry 4p5e) read?
**A.** Its Ki is 2.8 µM (active).

**Q.** What about the Ki (protein: 2'-deoxynucleoside 5'-phosphate N-hydrolase 1 DNPH1, PDB entry 4p5d) of the same compound?
**A.** Its Ki is 1.5 µM (active).

**Q.** Which Ki (protein: Biotin ligase, PDB entry 3v7c) does the source give for CC1(C)O[C@@H]2[C@H](O1)[C@@H](Cn1cc(CCCCC[C@@H]3SC[C@@H]4NC(=O)N[C@@H]43)nn1)O[C@H]2n1cnc2c(N)ncnc21 here?
**A.** Its Ki is 1.83 µM (active).

**Q.** With O=C(N[C@@H](CCCCNC(=O)c1ccc(I)cc1)C(=O)O)N[C@@H](C[C@H]1CO1)C(=O)O as the compound, how does the Ki (protein: Glutamate carboxypeptidase 2 GCPII, PDB entry 4oc1) read?
**A.** Its Ki is 0.254 µM (active).

**Q.** Which Ki (protein: Glutamate carboxypeptidase 2 GCPII, PDB entry 4oc5) does the source give for O=C(N[C@@H](CCCCNC(=O)c1ccc(I)cc1)C(=O)O)N[C@H](C(=O)O)c1ccc(O)cc1 here?
**A.** The Ki was 0.085 µM (active).

**Q.** With O=C(N[C@@H](CCCCNC(=O)c1ccc(I)cc1)C(=O)O)N[C@@H](Cc1ccncc1)C(=O)O as the compound, how does the Ki (protein: Glutamate carboxypeptidase 2 GCPII, PDB entry 4oc4) read?
**A.** The Ki was 0.105 µM (active).

**Q.** With O=C(N[C@@H](CCCCNC(=O)c1ccc(I)cc1)C(=O)O)N[C@@H](Cc1ccco1)C(=O)O as the compound, how does the Ki (protein: Glutamate carboxypeptidase 2 GCPII, PDB entry 4oc3) read?
**A.** Its Ki is 0.0053 µM (active).

**Q.** For C#CC[C@H](NC(=O)N[C@@H](CCCCNC(=O)c1ccc(I)cc1)C(=O)O)C(=O)O, which Ki (protein: Glutamate carboxypeptidase 2 GCPII, PDB entry 4oc2) is on record?
**A.** Its Ki is 0.0053 µM (active).

**Q.** Which Ki (protein: Glutamate carboxypeptidase 2 GCPII, PDB entry 4oc0) does the source give for O=C(N[C@@H](CCCCNC(=O)c1ccc(I)cc1)C(=O)O)NC1(C(=O)O)CC1 here?
**A.** Its Ki is 0.318 µM (active).

**Q.** Which Ki (protein: ANGIOTENSIN-CONVERTING ENZYME, ANCE, PDB entry 4aa2) does the source give for CC[C@H](C)[C@H](NC(=O)[C@H](CCCCN)NC(=O)[C@@H]1CCCN1C(=O)[C@@H](N)CCCNC(N)N)C(=O)N1CCC[C@H]1C(=O)N1CCC[C@H]1C(=O)O (H-[Orn(CH(NH2)2)]PKIPP-OH) here?
**A.** Its Ki is 107 µM (active).

**Q.** What does the source list for CSCC[C@H](NC(=O)[C@H](CC(C)C)NC(=O)CNC(=O)[C@H](Cc1ccccc1)NC(=O)[C@H](Cc1ccccc1)NC(=O)[C@H](CCC(N)=O)NC(=O)[C@H](CCC(N)=O)NC(=O)[C@@H]1CCCN1C(=O)[C@H](CCCCN)NC(=O)[C@@H]1CCCN1C(=O)[C@@H](N)CCCNC(N)N)C(=O)O?
**A.** Ki (protein: Substance-P receptor, PDB entry 2ks9): 9020 µM (active); Ki (protein: Substance-P receptor, PDB entry 2ksa): 871 µM (active); Ki (protein: Substance-P receptor, PDB entry 2ksb): 754 µM (active)

**Q.** With CSCC[C@H](NC(=O)[C@H](CC(C)C)NC(=O)[C@H](CC(C)C)NC(=O)[C@@H]1CCCN1C(=O)[C@@H](N)Cc1cnc[nH]1)C(=O)N[C@@H](CCCNC(N)N)C(=O)N[C@@H](CC(C)C)C(=O)N[C@@H](CC(C)C)C(=O)N[C@@H](Cc1cnc[nH]1)C(=O)N[C@@H](Cc1cnc[nH]1)C(=O)N1CCC[C@H]1C(=O)N[C@@H](CO)C(=O)O (H-HPLLM[Orn(CH(NH2)2)]LLHHPS-OH) as the compound, how does the Ki (protein: Estrogen receptor beta, PDB entry 4j26) read?
**A.** Its Ki is 3.64 µM (active).

**Q.** For CC(C)C[C@@H](CC(=O)NCC(=O)N[C@@H](CC(=O)O)C(=O)N[C@@H](C)C(=O)N[C@@H](Cc1ccccc1)C(=O)N[C@@H](CC(N)=O)C(=O)N[C@@H](CCCNC(N)N)C(N)=O)NC(=O)[C@H](CCCCN)NC(=O)[C@H]1CCC[C@@H]1NC(=O)[C@H](CC(C)C)NC(=O)[C@H]1CCC[C@@H]1NC(=O)[C@H](CCCNC(N)N)NC(=O)[C@H]1CCC[C@@H]1NC(=O)[C@H](C)NC(=O)[C@H]1CNC[C@@H]1N (X1-A[X2][Orn(CH(NH2)2)][X2]L[X2]K[β3hL]GDAFN[Orn(CH(NH2)2)]-NH2), which Ki (protein: Apoptosis regulator Bcl-XL, PDB entry 3fdm) is on record?
**A.** Its Ki is 0.002 µM (active).
